p53 reactivator: qHTS assay for re-activators of p53 using a Luc reporter; H1299 p53-A138V BP100-luciferase reporter, luminescence, 24 h; Potency, µM (top dose mostly 92.2 µM), for the others: top-dose activity change, positive = activation, usual class: activators; 0.063% of 320,000 active; further: potency means the concentration at half of the fitted maximal effect; % of control where 0% means no effect; nearly all actives have a fitted effect of over 45% in size
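H1299 (p53-null), stable ts p53-A138V + BP100-Luc; 1000 cells/well, Opti-MEM/10% FBS; cpd 4 pt, 1:5; 24 h, 37 deg C, 5% CO2; detection reagent 10 min RT; luminescence.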
RORgamma inh: qHTS for inhibitors of ROR gamma transcriptional activity | Nuclear receptor ROR-gamma (Mus musculus), P51450 | Drosophila S2 Gal4-RORgamma UAS-luciferase reporter, 20 h | Potency, µM (highest dose often 53.6 µM), for the others: at the top dose activity change, negative = inhibition, hits mostly inhibitors | 5.4% of 310,000 active | AID 2551, 2010; further: potency means the concentration at half of the fitted maximal effect; on the % scale 0 is the no-effect control and ±100 the full control effect; nearly all actives have a fitted effect of over 60% in size
Target sequence (P51450 whole entry, looked up, the tested form may be a part): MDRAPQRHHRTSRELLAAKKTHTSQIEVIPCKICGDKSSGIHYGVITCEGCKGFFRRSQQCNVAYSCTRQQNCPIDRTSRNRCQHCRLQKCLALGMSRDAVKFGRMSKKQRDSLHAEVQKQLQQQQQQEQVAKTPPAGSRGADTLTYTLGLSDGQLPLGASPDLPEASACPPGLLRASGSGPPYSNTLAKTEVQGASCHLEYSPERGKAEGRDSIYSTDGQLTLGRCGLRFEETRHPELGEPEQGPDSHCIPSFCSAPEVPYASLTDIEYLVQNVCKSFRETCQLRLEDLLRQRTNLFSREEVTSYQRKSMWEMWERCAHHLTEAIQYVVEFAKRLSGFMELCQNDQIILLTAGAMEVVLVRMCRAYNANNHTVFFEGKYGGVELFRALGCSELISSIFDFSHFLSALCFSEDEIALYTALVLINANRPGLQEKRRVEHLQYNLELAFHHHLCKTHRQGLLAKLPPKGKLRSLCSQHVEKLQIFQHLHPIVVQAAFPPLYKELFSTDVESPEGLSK
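ROR gamma transcriptional activity was tracked as Gal4-UAS luciferase output in stably transfected Drosophila Schneider cells, with compound added 1 hr before 700 uM copper sulfate induction and a 20 hr ambient-temperature incubation.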
VP16 counter: VP16 counterscreen qHTS for inhibitors of ROR gamma transcriptional activity. Drosophila S2 Gal4-VP16 UAS-luciferase, luminescence, 20 h. Potency, µM (titrated, usually from 53.6 µM), inactives show at the top dose activity, negative = inhibition, usual class: inhibitors. 3.5% of 310,000 active;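 further: Gal4-VP16 expression switched on by copper sulfate through the metallothionein promoter; potency means the concentration at half of the fitted maximal effect; on the % scale 0 is the no-effect control and ±100 the full control effect; nearly all actives have a fitted effect of over 50% in size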
Six1-Eya2 inh: qHTS Assay for Inhibitors of the Six1/Eya2 Interaction. activity change, % (concentration not given with the values). AID 651725, 2012. 0.56% of 360,000 active. Homeobox protein SIX1 (Homo sapiens) + Protein phosphatase EYA2 (Homo sapiens), …. AlphaScreen GST-Six1/His-Eya2 binding, biochemical; hits give low values; in the data active means activity change below about -65%; inconclusive means mostly about -30% to -63%; further: on the % scale 0 is the no-effect control and ±100 the full control effect
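AlphaScreen luminescence read after one hour at 37 °C in darkness. Pin-transferred compounds met GST-Six1 and His-Eya2 protein (5X stock 250 nM/500 nM) plus glutathione donor and Ni-chelate acceptor beads (5X, 50 ug/mL).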
CtBP-E1A blk: qHTS Assay for Inhibitors of the CtBP/E1A Interaction | AlphaScreen GST-E1A/His-CtBP binding, 1536-well; hits give low values | activity change, % (test concentration not listed) | CtBP / adenovirus E1A interaction (AlphaScreen) | AID 651724, 2012 | 0.49% of 340,000 active; in the data active means activity change below about -65%; inconclusive means mostly about -30% to -63%; further: on the % scale 0 is the no-effect control and ±100 the full control effect
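AlphaScreen with 125 nM GST-E1A and 125 nM His-CtBP (5X stocks) in Tris pH 8.0, 300 mM NaCl, BSA, Tween 20, TCEP. Compounds preincubated 2 h at 37 deg C, then glutathione donor/nickel acceptor beads added for 1 h at 37 deg C in dark.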
The depositor's hits bear a star; u = inconclusive; x = not tested or not shown; [ ] = dose if it differs, or a comment. Shown are actives, neighbours in structure and some others; about 5.4% of the full set was active somewhere. Unless noted, the call rests on the fitted dose curve; in most records, active means well fitted curve in the direction sought with a large enough effect; inconclusive means small, poorly fitted or top-dose-only effect, or another doubt; inactive means no such curve, though single readings can be large; an effect the other way counts as inactive or inconclusive.

SMILES | p53 reactivator | RORgamma inh | VP16 counter | Six1-Eya2 inh | CtBP-E1A blk
COc1cccc(-c2ccc3ncnc(NCCc4c[nH]c5ccc(OC)cc45)c3c2)c1 | x | u | -2% | x | x
CN1CCN(c2cc3c(cc2F)c(=O)c(C(=O)O)cn3-c2ccc(F)cc2)CC1 | x | 2%[10 µM] | 10% | x | x
COc1ccc(Cl)cc1NC(=S)N1CCC(c2ccc(C)cc2)C1 (stereo not drawn) | 4% | 13µM* | -17% | 11 | 6
C/C(=N/NC(=O)c1cccs1)c1c(C)[nH]n(-c2nc3ccccc3s2)c1=O | u | 1.4µM* | 2µM* | u | u
CCCC(=O)NC(=S)Nc1ccccc1F | 14% | 4µM* | u | 13 | 6
COC(=O)[C@]12CCCCC=C1N(Cc1cccc3ccccc13)C(=O)[C@H](CC(=O)NCCC(C)C)C2 | x | x | x | -5 | -2
CCN=c1scc(-c2ccco2)n1/N=C/c1ccc(OC)c(O)c1 | x | -32% | 30% | u | -23
O=C(Nc1ccc2c(c1)nc1n2CCSC1)c1ccco1 | 3% | 2.2µM* | 3.2µM* | -5 | -1
COc1ccc2nc(N/C(N)=N/C(=S)Nc3cccc(C)c3)nc(C)c2c1 | -2% | 3.5µM* | 4.5µM* | -6 | -27
Cc1ccc(C)c(C2=NNC(=NCc3ccccc3)SC2)c1 | 1% | 7.9µM* | u | -21 | 1
Cc1cccc(CS(=O)(=O)c2nnc([C@H](Cc3ccccc3)NC(=O)OC(C)(C)C)o2)c1 | -13% | 11µM* | 11µM* | 1 | 7
CCN(C(=S)Nc1cccc(C)c1)c1ccccc1 | 11% | 16µM* | u | 2 | 4
CC1CN2C(c3ccc([N+](=O)[O-])cc3)=CSC2=N1 (stereo not drawn) | 15% | 0% | 5% | -6 | -16
O=C(Nc1ccc2c(c1)OCO2)C1CCN(C(=O)c2ccc(Br)cc2)CC1 | 9% | 17% | -3% | 12 | 1
O=C(NS(=O)(=O)c1ccc2ccc(S(=O)(=O)NCCSc3ccccc3)cc2c1)c1cccc2ccccc12 | x | x | x | -3 | 5
Cc1cc(C(=O)Nc2nc3c(C)cccc3s2)c(C)o1 | 2% | u | u | -5 | 2
CSCCC(NC(=O)c1ccc(Cl)cc1)C(=O)OCC(=O)c1ccc[nH]1 (stereo not drawn) | 1% | 23% | 6% | -7 | -9
COc1ccc(CNC(=O)C[C@H]2C[C@H](C(=O)N3CCCCC3)[C@@]3(C)c4[nH]c5cc(CCC(=O)N(C)C)ccc5c4CCN3C2=O)cc1OC | -7% | x | x | -5 | -1
S=C(NCc1ccccc1)Nc1cccc2cnccc12 | -9% | -7% | u | 6 | 0
O=C(Nc1ccccc1C(=O)Nc1nnc(C(F)(F)F)s1)c1ccccc1Cl | 5% | u | 16µM* | 6 | -4
Cc1cc(N/N=C/c2ccccc2O)c2ccccc2n1 | -45% | -14% | -25% | u | u
Cn1cccc1C(=O)N1CCC2(CCCN(Cc3nccs3)C2)CC1 | x | 28% | 14% | x | x
Cc1cc(C)n2cc(COc3ccc4ccccc4c3)nc2n1 | u | -2% | -16% | 7 | -3
c1ccc(COc2ccc(-c3sc(Nc4ccccc4)n[n+]3-c3ccccc3)cc2)cc1 | x | -31% | u | x | x
O=C(Nc1ncc(Cl)cc1Cl)c1c(F)cccc1Cl | 0% | 16% | -4% | -7 | -9
SMILES | p53 reactivator | RORgamma inh | VP16 counter | Six1-Eya2 inh | CtBP-E1A blk
S=C(Nc1ccccn1)c1ccccn1 | u | 7.1µM* | 3.2µM* | -92* | -89*
CCOC(=O)c1c(-c2cccc([N+](=O)[O-])c2)csc1NC(=O)C1CCCCC1 | -1% | u | 10µM* | -11 | -5
CN(C)CCCN(C(=O)c1ccc(S(=O)(=O)N2CCc3ccccc32)cc1)c1nc2ccc(F)cc2s1 | u | -42% | -23% | -21 | -30
Cc1ccc(C2(c3ccccc3)NC(=O)N(CC(=O)NCc3ccccc3)C2=O)cc1C (stereo not drawn) | -15% | x | x | 1 | 3
O=C(NC(=S)Nc1ccc2c(c1)OCCO2)c1cccc(Br)c1 | u | 5µM* | u | -23 | -18
O=C(CC1C(=O)NCCN1Cc1cccc(C(F)(F)F)c1)NC1CCCCCC1 (stereo not drawn) | 6% | 11% | -3% | 0 | 2
O=C(Nc1ncc([N+](=O)[O-])s1)c1ccc2c(c1)OCO2 | -16% | 1.8µM* | 2.5µM* | -16 | -13
COc1ccc(/C=N/NC(=O)c2cccnc2)c2ccccc12 | 0% | 1.3µM* | -19% | -11 | -11
O=C(Nc1cccc(O)c1)c1noc2c1CCc1ccccc1-2 | 19% | 0.35µM* | 1.4µM* | -5 | 1
Cc1nc2ccccc2c(=O)n1/N=C/c1ccc(O)cc1O | -2% | -30% | -3% | -18 | u
COCC(=O)N[C@H]1C=C[C@@H](CC(=O)NCc2ccccc2OC)O[C@@H]1CO | x | x | x | 12 | 4
CN(C)c1nc(-c2ccccc2)nc(-c2ccc(Cl)cc2)c1C#N | -5% | 1% | -5% | 2 | 9
CC1(C)COC(/C=C/c2cccc([N+](=O)[O-])c2)=N1 | -10% | u | 1.4µM* | 10 | 24
Fc1ccc2[nH]c3c(NCc4ccccc4)ncnc3c2c1 | -2% | u | 5.6µM* | -6 | -10
NNC(=O)Nc1cccc(C(F)(F)F)c1 | -1% | 20% | 1% | 12 | 0
C=C(C)C1Cc2c(C)nn(-c3cccc4ccccc34)c2C1 (stereo not drawn) | -4% | 14µM* | u | 11 | 20
Cc1cc2cc(CCNC(=O)c3cccs3)c(=O)[nH]c2cc1C | u | u | 3% | 2 | -1
CCOc1cc(/C=N/Nc2cc(C)nc(-n3nc(C)cc3C)n2)ccc1O | 0% | u | 18µM* | -20 | u
O=C(NCc1ccccc1)c1ccc2c(c1)OCCO2 | u | u | 4% | 6 | 8
CCCCC(=O)Nc1nnc(CCc2ccccc2)s1 | x | -43% | -14% | 5 | x
Cc1cc(Br)ccc1SCC(=O)OCC(=O)c1c(N)n(C)c(=O)n(C)c1=O | -2% | -5% | -2% | -5 | 3
O=C(CC1CCCC1)N1CCN(S(=O)(=O)c2c(F)cccc2F)CC1 | x | x | x | -1 | 5
COc1ccccc1NC(=O)Cc1csc(NC(=S)Nc2ccccc2)n1 | 5% | 1.1µM* | 3.2µM* | -12 | -16
S=c1[nH]nc(-c2ccco2)n1/N=C/c1ccc(Cl)c(Cl)c1 | 2% | 5.6µM* | 5.6µM* | -15 | -4
Cc1cccc(-c2nnc(SCc3ccccc3)o2)c1 | 36% | 14µM* | -29% | 34 | 27
CCC(=O)NNc1nc2c(F)cc(F)cc2s1 | 1% | -6% | -28% | -3 | 2

High-throughput results (PubChem)
